Screening data from PubChem BioAssay.
In the library only some 13% were active in any assay of this set; here they are far more common.
Shiga inhibitor = blocks Shiga toxin action in Vero cells; AID 2315; Vero cells, Shiga toxin protein synthesis inhibition reporter; inhibition, % at 38.7 µM; 290,000 compounds, 9.2% hits; in the data active = inhibition mostly above about 28%, no sharp cut-off; inactive = mostly below about 43%; also: 0% is about no effect
FMDV antiviral = foot and mouth disease virus antiviral activity; FMDV antiviral cell-based qHTS; Potency, µM (top dose mostly 57.9 µM), inactives show at the highest dose activity change, negative = inhibition, actives largely listed as inhibitors; 410,000 compounds, 1.2% hits; calls by dose curve; tested in HEK293T cells; also: read-out not given here; potency is read from the fitted curve at half-maximal effect; % is scaled to controls: 0 for no effect and ±100 for the full control effect; nearly all actives have a fitted effect of over 45% in size
Lassa entry inh = Lassa virus entry inhibition | Potency, µM (doses to about 37.9 µM), without a hit: at the top dose activity change, negative = inhibition, actives largely listed as inhibitors | AID 540256 | Lassa virus pseudotype entry inhibition, cell reporter | 300,000 compounds, 1.2% hits; calls by dose curve; tested in HEK293 cells; also: potency is read from the fitted curve at half-maximal effect; % is scaled to controls: 0 for no effect and ±100 for the full control effect; nearly all actives have a fitted effect of over 50% in size
Cycloheximide cs = affects cycloheximide protein synthesis inhibition readout, counter-screen; 300,000 compounds, 12% hits; cell reporter, cycloheximide protein synthesis inhibition counterscreen; max response, %; in the data active = max response mostly above about 13%, no sharp cut-off; inactive = mostly below about 14%; also: read at 38.3 µM for the half of the compounds with a filed dose; 0% is about no effect
MARV entry inh = Marburg virus entry inhibition. Marburg virus pseudotyped entry inhibition, cell reporter. Potency, µM (titrated, usually from 37.8 µM), inactives show at the top dose activity change, negative = inhibition, actives largely listed as inhibitors. 300,000 compounds, 1.8% hits. AID 540276; calls by dose curve; tested in HEK293 cells; also: potency is read from the fitted curve at half-maximal effect; % is scaled to controls: 0 for no effect and ±100 for the full control effect
HCV inhibitor = HCV inhibition; Huh7.5.1 HCVcc-Cre infection, luciferase reporter, 44 h; Potency, µM (doses to about 41.8 µM), for inactives: top-dose activity change, negative = inhibition, usual class: inhibitors; 340,000 compounds, 3.4% hits; active = well fitted inhibition curve with a large enough effect; inconclusive = small, poorly fitted or top-dose-only effect, or another doubt; inactive = no such curve, though single readings can be large or run the other way; also: potency is read from the fitted curve at half-maximal effect; % is scaled to controls: 0 for no effect and ±100 for the full control effect
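Reporter virus HCVcc-Cre (~0.5 moi) infects cells exposed to compound; seeding density 1,000 cells/well with 4 h settling beforehand. Luminescence, 15 sec read, taken 44 h post-infection following a 15 min RT substrate incubation.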
Numbers without * were called inactive; ? = inconclusive; nt = no result shown; [ ] = remark or other dose.

SMILES	Shiga inhibitor	FMDV antiviral	Lassa entry inh	Cycloheximide cs	MARV entry inh	HCV inhibitor
N#C/C(=C\c1ccc[nH]1)C(=O)NCC1CCCO1 (centres undefined)	38	54%	?	25*	?	20%
c1ccc(-c2nnc(NC3=NCCC3)o2)cc1	22	-35%	7.1µM*	25	?	27%
COc1cccc(CNc2ccc(F)c([N+](=O)[O-])c2)c1O	47*	-9%	-18%	30*	?	-29%
O=C(CSc1nnc(Cc2ccccc2)o1)c1ccccc1	24	29%	-8%[46.1 µM]	32*	6%[46.1 µM]	-9%
CCCCC(=O)Nc1ccc(NC(=S)NC(=O)c2ccco2)cc1OC	24	15%	1%[46.1 µM]	5	13%[46.1 µM]	?
O=C1Nc2ccccc2C1Cc1ccc(Br)cc1 (centres undefined)	nt	-8%	-9%[46.1 µM]	nt	-2%[46.1 µM]	nt
Cc1ccc(Cc2c(-c3ccc(C)cc3)nc3ccc(Cl)cn23)cc1	nt	12%	nt	nt	nt	nt
CCCn1c(=O)[nH]c2nc(-c3ccc(S(=O)(=O)O)cc3)[nH]c2c1=O	-2	0%	nt	-6	nt	nt
FC(F)(F)c1cc(Cl)c2nnc(C(F)(F)Cl)n2c1	-9	6%	3%	-2	-4%	2%
COc1ccc(-c2cnc3c(c2)C(=O)N([C@H](C)CO)C[C@H](C)[C@H](CN(C)C(=O)Cc2cccnc2)O3)cc1	nt	0%	nt	nt	nt	nt
C=CCn1c(=O)c2c(nc3n2CCN3c2cccc(Cl)c2C)n(C)c1=O	-12	?	3%	-5	-30%	-6%
Cc1ccnc(NS(=O)(=O)c2cc(-c3cc(C)no3)ccc2C(C)C)c1	28*	56%	nt	17*	nt	-2%
O=C1CC(NS(=O)(=O)c2cccs2)CN1c1ccc(Cl)cc1 (centres undefined)	nt	-11%	-24%	nt	15%[46.1 µM]	-1%
COc1ccccc1/C=C/c1nc(C#N)c(N(C)C)o1	87*	53%	?	33*	?	7%
COc1ccc(-n2nc(C(=O)NCC(=O)N3CC(C)CC(C)C3)c3ccccc3c2=O)cc1OC (centres undefined)	-6	-16%	-24%[46.1 µM]	-3	?	0%
Cc1cc(-c2ccccc2)nc(SCC(=O)c2cccc([N+](=O)[O-])c2)n1	-19	?	?	-3	-24%	13µM*
Cn1c(=O)oc2cc(S(=O)(=O)NCCC(=O)N3CCc4ccccc4C3)ccc21	-11	-21%	2%	-5	29%	9%
COc1ccccc1CN1CCNCC1	nt	36%	nt	nt	nt	nt
COc1cc2c(cc1OC)C(C)N(C(=O)c1ccc(Cl)c(S(=O)(=O)N3CCCCC3)c1)CC2 (centres undefined)	22	-28%	nt	-2	nt	8.9µM*
CCc1ncc(/C=C2\C(=O)Nc3ccccc32)[nH]1	29	-5%	-5%[46.1 µM]	26*	?	?
NC(=O)c1cc2c(s1)-c1cc(Cl)ccc1SC2	51	50%	nt	20*	nt	?
CCCCN(C)CCCNC(=O)c1cn(CC)c2ccc(S(=O)(=O)N3CCc4ccccc4C3)cc2c1=O	-2	-17%	-13%	-4	5.6µM*	?
O=C(COC(=O)CNC(=O)c1cccc(OC(F)F)c1)NCc1ccc2c(c1)OCO2	nt	-8%	nt	nt	nt	?
C/C(=N\NC(=S)NCc1ccccc1)c1cccc(Br)c1	68*	52%	?	49*	-19%[46.1 µM]	?
COc1ccc(NC(=O)c2cc3ccccc3cc2OC)cc1OC	23	11%	nt	15*	nt	11µM*
SMILES	Shiga inhibitor	FMDV antiviral	Lassa entry inh	Cycloheximide cs	MARV entry inh	HCV inhibitor
O=C(NCCCc1ccccc1)c1cccs1	55*	17%	22%	34*	?	10%
CCN1CCN(CC(=O)N2CCCC(C(=O)c3ccc(Oc4ccccc4)cc3)C2)CC1 (centres undefined)	56*	-4%	nt	25*	nt	?
CC(C)(C)OC(=O)N/N=C/c1cc(N=Nc2ccccc2)ccc1O	-8	?	?	-2	?	32µM*
Fc1ccc(CNCc2ccc3c(c2)OCO3)cc1	24	4%	24%	-3	-26%	-1%
CC(=O)c1cccc(Nc2nc(-c3ccccc3)nc3ccccc23)c1	-11	?	-25%	-1	-28%	10µM*
CCOc1ccc(S(=O)(=O)N2CCC(C(=O)NCc3ccccn3)CC2)cc1C	-6	-20%	-9%	-7	5%[46.1 µM]	-7%
